{"source": "PubChem BioAssay (NCATS)", "note": "Results filed as inconclusive are left out. Unmarked numbers belong to inactive results. Calls of active or inactive are those of the source. Calls come from the whole dose curve; as a rule, active = well fitted inhibition curve with a large enough effect; inconclusive = small, poorly fitted or top-dose-only effect; inactive = flat fitted curve, though single readings scatter. % is set by controls: 0 for no effect and ±100 for the full control effect."}
{"tested_on": "KB-3-1", "assay": "Cytotoxic Profiling of Annotated Libraries Using Quantitative High-Throughput Screening (AID 1296008); note: nearly all actives have a fitted effect of over 60% in size", "conditions": "Five cell lines viability, CellTiter-Glo ATP luminescence, 48-72 h, hits give low values", "outline": "(§1)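 Compounds were pin-transferred onto cells and incubated 48 or 72 hr at 37 degree Celsius, 95% humidity. CellTiter-Glo was added, plates sat 10 min at room temperature, then ATP-coupled luminescence was imaged as the viability read-out.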", "units": {"max response": "%"}}
{"compound": "CC(=O)Nc1ccccc1", "max response": 12.7}
{"compound": "O=C(/C=C/c1ccccc1)OCc1ccccc1", "max response": 21.2}
{"compound": "c1ccc2[nH]ccc2c1", "max response": -2.84}
{"compound": "NC(N)=NS(=O)(=O)c1ccc(N)cc1", "max response": 15.5}
{"compound": "Cc1ccc(S(=O)(=O)NC(=O)NC2CCCCC2)cc1", "max response": 3.8}
{"compound": "C[C@H]1COc2c(C3(N)CC3)c(F)cc3c(=O)c(C(=O)O)cn1c23", "max response": 14.4}
{"compound": "Cc1c(NC(C)C)c(=O)n(-c2ccccc2)n1C", "max response": 6.84}
{"compound": "CCCCCC(N)=O", "max response": -2.56}
{"compound": "Cn1c(=O)c2c(ncn2CCO)n(C)c1=O", "max response": -5.28}
{"compound": "CC(C)c1cc2c(cc1S(=O)(=O)O)[C@@]1(C)CCC[C@@](C)(C(=O)O)[C@@H]1CC2", "max response": -7.82}
{"compound": "O=C(NCCCN1CCOCC1)c1ccc(Cl)cc1", "max response": 1.85}
{"compound": "COc1ccccc1OC(=O)Oc1ccccc1OC", "max response": -6.45}
{"compound": "OCc1ccc(Cl)cc1Cl", "max response": -1.05}
{"compound": "CC(=O)Nc1cccc(O)c1", "max response": 0.376}
{"compound": "FC(F)(F)C(Cl)Br", "note": "(stereo unspecified)", "max response": -3.43}
{"compound": "Cc1c(N(C)C)c(=O)n(-c2ccccc2)n1C", "max response": -5.96}
{"compound": "COC(=O)c1cccnc1", "max response": 10}
{"compound": "CCN(CC)CC1CCCCN1CC(=O)N1c2ccccc2C(=O)Nc2cccnc21", "note": "(stereo unspecified)", "max response": 6.89}
{"compound": "Cc1cccc(Nc2ccccc2C(=O)O)c1C", "max response": 3.77}
{"compound": "COc1ccccc1Oc1c(NS(=O)(=O)c2ccc(C(C)(C)C)cc2)nc(-c2ncccn2)nc1OCCO", "max response": -7.61}
{"compound": "CCc1nnc(NS(=O)(=O)c2ccc(N)cc2)s1", "max response": 7.07}
{"compound": "Cc1c(C(=O)NCCO)[n+](=O)c2ccccc2n1[O-]", "max response": -16.8}
{"compound": "O=C1c2cccc(O)c2C(=O)c2c(O)cccc21", "max response": 2.38}
{"compound": "CCCCCCCC(=O)OCC(COC(=O)CCCCCCC)OC(=O)CCCCCCC", "max response": -1.81}
{"compound": "O=C1C(c2[nH]c3ccccc3c2O)=Nc2ccccc21", "max response": 4.4}
{"compound": "NNC(=O)CP(=O)(c1ccccc1)c1ccccc1", "max response": -1.94}
{"compound": "Nc1ncnc2c1ncn2[C@@H]1O[C@H](COP(=O)(O)O)[C@@H](O)[C@H]1O", "max response": -9.67}
{"compound": "CC1CCc2cc(F)cc3c(=O)c(C(=O)O)cn1c23", "note": "(stereo unspecified)", "max response": -6.7}
{"compound": "O=C(O)c1cc(=O)c2ccccc2o1", "max response": -5.78}
{"compound": "C=CCSCC1Nc2cc(Cl)c(S(N)(=O)=O)cc2S(=O)(=O)N1", "note": "(stereo unspecified)", "max response": -3.75}
{"compound": "O=C(O)Cc1ccc(CCNS(=O)(=O)c2ccc(Cl)cc2)cc1", "max response": 0.272}
{"compound": "CC[N+](CC)(CC(=O)Nc1c(C)cccc1C)Cc1ccccc1", "max response": -3.17}
{"compound": "O=c1[nH]c(=O)c2ccccc2o1", "max response": -4.12}
{"compound": "O=C(O)c1ccccc1OP(=O)(O)O", "max response": 12.4}
{"compound": "O=S1(=O)OC(c2ccc(O)cc2)(c2ccc(O)cc2)c2ccccc21", "max response": 15.7}
{"compound": "COc1ccc(C(=O)N2CCN(CC(=O)N3CCOCC3)CC2)cc1", "max response": 5.06}
{"compound": "OCC(O)CS", "note": "(stereo unspecified)", "max response": 1.95}
{"compound": "CN1CCN(C(=O)C2CCCCC2)CC1", "max response": -4.36}
{"tested_on": "NIH3T3", "assay": "Cytotoxic Profiling of Annotated Libraries Using Quantitative High-Throughput Screening (AID 1296008); note: nearly all actives have a fitted effect of over 60% in size", "conditions": "Five cell lines viability, CellTiter-Glo ATP luminescence, 48-72 h; hits give low values", "outline": "as §1", "units": {"max response": "%"}}
{"compound": "CC(=O)Nc1ccccc1", "outcome": "inactive"}
{"compound": "O=C(/C=C/c1ccccc1)OCc1ccccc1", "max response": -4.12}
{"compound": "c1ccc2[nH]ccc2c1", "outcome": "inactive"}
{"compound": "NC(N)=NS(=O)(=O)c1ccc(N)cc1", "outcome": "inactive"}
{"compound": "Cc1ccc(S(=O)(=O)NC(=O)NC2CCCCC2)cc1", "max response": 0.0689}
{"compound": "C[C@H]1COc2c(C3(N)CC3)c(F)cc3c(=O)c(C(=O)O)cn1c23", "max response": 1.93}
{"compound": "Cc1c(NC(C)C)c(=O)n(-c2ccccc2)n1C", "outcome": "inactive"}
{"compound": "CCCCCC(N)=O", "outcome": "inactive"}
{"compound": "Cn1c(=O)c2c(ncn2CCO)n(C)c1=O", "max response": -3.21}
{"compound": "CC(C)c1cc2c(cc1S(=O)(=O)O)[C@@]1(C)CCC[C@@](C)(C(=O)O)[C@@H]1CC2", "outcome": "inactive"}
{"compound": "O=C(NCCCN1CCOCC1)c1ccc(Cl)cc1", "outcome": "inactive"}
{"compound": "COc1ccccc1OC(=O)Oc1ccccc1OC", "max response": 0.277}
{"compound": "OCc1ccc(Cl)cc1Cl", "outcome": "inactive"}
{"compound": "CC(=O)Nc1cccc(O)c1", "max response": 0.534}
{"compound": "FC(F)(F)C(Cl)Br", "note": "(stereo unspecified)", "outcome": "inactive"}
{"compound": "Cc1c(N(C)C)c(=O)n(-c2ccccc2)n1C", "max response": 4.65}
{"compound": "COC(=O)c1cccnc1", "max response": 0.586}
{"compound": "CCN(CC)CC1CCCCN1CC(=O)N1c2ccccc2C(=O)Nc2cccnc21", "note": "(stereo unspecified)", "max response": 4.32}
{"compound": "Cc1cccc(Nc2ccccc2C(=O)O)c1C", "max response": 1.27}
{"compound": "COc1ccccc1Oc1c(NS(=O)(=O)c2ccc(C(C)(C)C)cc2)nc(-c2ncccn2)nc1OCCO", "outcome": "inactive"}
{"compound": "CCc1nnc(NS(=O)(=O)c2ccc(N)cc2)s1", "max response": 3.74}
{"compound": "Cc1c(C(=O)NCCO)[n+](=O)c2ccccc2n1[O-]", "outcome": "inactive"}
{"compound": "O=C1c2cccc(O)c2C(=O)c2c(O)cccc21", "max response": -0.518}
{"compound": "CCCCCCCC(=O)OCC(COC(=O)CCCCCCC)OC(=O)CCCCCCC", "max response": 4.46}
{"compound": "O=C1C(c2[nH]c3ccccc3c2O)=Nc2ccccc21", "max response": 4.36}
{"compound": "NNC(=O)CP(=O)(c1ccccc1)c1ccccc1", "max response": -3.5}
{"compound": "Nc1ncnc2c1ncn2[C@@H]1O[C@H](COP(=O)(O)O)[C@@H](O)[C@H]1O", "max response": 4.32}
{"compound": "CC1CCc2cc(F)cc3c(=O)c(C(=O)O)cn1c23", "note": "(stereo unspecified)", "max response": -1.98}
{"compound": "O=C(O)c1cc(=O)c2ccccc2o1", "outcome": "inactive"}
{"compound": "C=CCSCC1Nc2cc(Cl)c(S(N)(=O)=O)cc2S(=O)(=O)N1", "note": "(stereo unspecified)", "max response": 4.06}
{"compound": "O=C(O)Cc1ccc(CCNS(=O)(=O)c2ccc(Cl)cc2)cc1", "max response": -0.48}
{"compound": "CC[N+](CC)(CC(=O)Nc1c(C)cccc1C)Cc1ccccc1", "max response": 1.97}
{"compound": "O=c1[nH]c(=O)c2ccccc2o1", "max response": -16.8}
{"compound": "O=C(O)c1ccccc1OP(=O)(O)O", "max response": 3.2}
{"compound": "O=S1(=O)OC(c2ccc(O)cc2)(c2ccc(O)cc2)c2ccccc21", "outcome": "inactive"}
{"compound": "COc1ccc(C(=O)N2CCN(CC(=O)N3CCOCC3)CC2)cc1", "outcome": "inactive"}
{"compound": "OCC(O)CS", "note": "(stereo unspecified)", "max response": 0.523}
{"compound": "CN1CCN(C(=O)C2CCCCC2)CC1", "max response": -7.73}
